{"source": "the supplement of paper PMC7765376", "note": "In all, about 1,500 compounds were measured (“Excess HSA synergy score (sum over dose matrix of excess over highest single agent)”: median about 43, lowest 2% from about -900 on). The full list was thinned out, with the lowest values kept by preference.", "data": [{"test_system": "PEO-1", "assay": "Excess HSA synergy score (sum over dose matrix of excess over highest single agent) (score (summed % response)); higher = less synergy / more antagonism (negative = synergy)", "settings": "72 h; read-out: viability/apoptosis luminescence (CellTiter-Glo or Caspase3-Glo / not stated per table); matrix design: 6x6, 5-fold dilutions (primary screen)", "values": [{"smiles": "Cc1c(C(=O)Nc2ccc(N3C[C@@H](C)O[C@@H](C)C3)nc2)cccc1-c1ccc(OC(F)(F)F)cc1", "note": "[Sonidegib] + CC[C@H](NC(=O)[C@H](C)NC)C(=O)N1C[C@@H](O)C[C@H]1Cc1c(-c2[nH]c3cc(F)ccc3c2C[C@@H]2C[C@H](O)CN2C(=O)[C@H](CC)NC(=O)[C@H](C)NC)[nH]c2cc(F)ccc12 [Birinapant]", "Excess HSA synergy score": 68.2}, {"smiles": "C=C(C)[C@@H]1CC[C@]2(C)CC[C@]3(C)[C@H](CC[C@@H]4[C@@]5(C)CC[C@H](O)C(C)(C)[C@@H]5CC[C@]43C)[C@@H]12", "note": "[Lupeol] + CC[C@H](NC(=O)[C@H](C)NC)C(=O)N1C[C@@H](O)C[C@H]1Cc1c(-c2[nH]c3cc(F)ccc3c2C[C@@H]2C[C@H](O)CN2C(=O)[C@H](CC)NC(=O)[C@H](C)NC)[nH]c2cc(F)ccc12 [Birinapant]", "Excess HSA synergy score": -39.9}, {"smiles": "CCN1CCN(c2ccc(Nc3cc(N(C)C(=O)Nc4c(Cl)c(OC)cc(OC)c4Cl)ncn3)cc2)CC1", "note": "[Infigratinib] + CC[C@H](NC(=O)[C@H](C)NC)C(=O)N1C[C@@H](O)C[C@H]1Cc1c(-c2[nH]c3cc(F)ccc3c2C[C@@H]2C[C@H](O)CN2C(=O)[C@H](CC)NC(=O)[C@H](C)NC)[nH]c2cc(F)ccc12 [Birinapant]", "Excess HSA synergy score": -48.8}, {"smiles": "CC(C)(C)c1cc(C(C)(C)C)c(NC(=O)c2c[nH]c3ccccc3c2=O)cc1O", "note": "[Ivacaftor] + CC[C@H](NC(=O)[C@H](C)NC)C(=O)N1C[C@@H](O)C[C@H]1Cc1c(-c2[nH]c3cc(F)ccc3c2C[C@@H]2C[C@H](O)CN2C(=O)[C@H](CC)NC(=O)[C@H](C)NC)[nH]c2cc(F)ccc12 [Birinapant]", "Excess HSA synergy score": 116}, {"smiles": "Cc1noc(-c2ccc(CSCCC(=O)O)cc2)c1NC(=O)OC(C)c1ccccc1Cl", "note": "(stereo not drawn) + CC[C@H](NC(=O)[C@H](C)NC)C(=O)N1C[C@@H](O)C[C@H]1Cc1c(-c2[nH]c3cc(F)ccc3c2C[C@@H]2C[C@H](O)CN2C(=O)[C@H](CC)NC(=O)[C@H](C)NC)[nH]c2cc(F)ccc12 [Birinapant]", "Excess HSA synergy score": 351}, {"smiles": "Cc1ccc(/C=N/NC(=O)c2ccccc2Oc2ccccc2)o1", "note": "+ CC[C@H](NC(=O)[C@H](C)NC)C(=O)N1C[C@@H](O)C[C@H]1Cc1c(-c2[nH]c3cc(F)ccc3c2C[C@@H]2C[C@H](O)CN2C(=O)[C@H](CC)NC(=O)[C@H](C)NC)[nH]c2cc(F)ccc12 [Birinapant]", "Excess HSA synergy score": 277}, {"smiles": "C=CC(=O)Nc1cc2c(Nc3ccc(F)c(Cl)c3)ncnc2cc1C#CC(C)(C)N1CCN(C)CC1", "note": "+ CC[C@H](NC(=O)[C@H](C)NC)C(=O)N1C[C@@H](O)C[C@H]1Cc1c(-c2[nH]c3cc(F)ccc3c2C[C@@H]2C[C@H](O)CN2C(=O)[C@H](CC)NC(=O)[C@H](C)NC)[nH]c2cc(F)ccc12 [Birinapant]", "Excess HSA synergy score": 44.3}, {"smiles": "OCCC#Cc1nc(-c2ccc(F)cc2)c(-c2ccncc2)n1CCCc1ccccc1", "note": "+ CC[C@H](NC(=O)[C@H](C)NC)C(=O)N1C[C@@H](O)C[C@H]1Cc1c(-c2[nH]c3cc(F)ccc3c2C[C@@H]2C[C@H](O)CN2C(=O)[C@H](CC)NC(=O)[C@H](C)NC)[nH]c2cc(F)ccc12 [Birinapant]", "Excess HSA synergy score": 286}, {"smiles": "CCOc1cc(C(=O)Nc2ccc(Cl)c(-c3nc4ccccc4[nH]3)c2)cc(OCC)c1OCC", "note": "+ CC[C@H](NC(=O)[C@H](C)NC)C(=O)N1C[C@@H](O)C[C@H]1Cc1c(-c2[nH]c3cc(F)ccc3c2C[C@@H]2C[C@H](O)CN2C(=O)[C@H](CC)NC(=O)[C@H](C)NC)[nH]c2cc(F)ccc12 [Birinapant]", "Excess HSA synergy score": 142}, {"smiles": "COc1cc2c(cc1Cc1cccc(Cl)c1F)c(=O)c(C(=O)O)cn2[C@H](CO)C(C)C", "note": "[Elvitegravir] + CC[C@H](NC(=O)[C@H](C)NC)C(=O)N1C[C@@H](O)C[C@H]1Cc1c(-c2[nH]c3cc(F)ccc3c2C[C@@H]2C[C@H](O)CN2C(=O)[C@H](CC)NC(=O)[C@H](C)NC)[nH]c2cc(F)ccc12 [Birinapant]", "Excess HSA synergy score": 326}, {"smiles": "c1ccc2c(-c3cnn4cc(-c5ccc(N6CCNCC6)cc5)cnc34)ccnc2c1", "note": "+ CC[C@H](NC(=O)[C@H](C)NC)C(=O)N1C[C@@H](O)C[C@H]1Cc1c(-c2[nH]c3cc(F)ccc3c2C[C@@H]2C[C@H](O)CN2C(=O)[C@H](CC)NC(=O)[C@H](C)NC)[nH]c2cc(F)ccc12 [Birinapant]", "Excess HSA synergy score": -53.9}, {"smiles": "Cc1ccc(CN2CCNCC2)cc1NC(=O)CNc1ccc(F)c(F)c1", "note": "+ CC[C@H](NC(=O)[C@H](C)NC)C(=O)N1C[C@@H](O)C[C@H]1Cc1c(-c2[nH]c3cc(F)ccc3c2C[C@@H]2C[C@H](O)CN2C(=O)[C@H](CC)NC(=O)[C@H](C)NC)[nH]c2cc(F)ccc12 [Birinapant]", "Excess HSA synergy score": 191}, {"smiles": "O=C(NNC(=O)c1ccc(CNS(=O)(=O)c2ccc(F)c(Cl)c2)cc1)c1ccccc1", "note": "+ CC[C@H](NC(=O)[C@H](C)NC)C(=O)N1C[C@@H](O)C[C@H]1Cc1c(-c2[nH]c3cc(F)ccc3c2C[C@@H]2C[C@H](O)CN2C(=O)[C@H](CC)NC(=O)[C@H](C)NC)[nH]c2cc(F)ccc12 [Birinapant]", "Excess HSA synergy score": 144}, {"smiles": "O=C(CO)N1CCC(c2n[nH]c(-c3ccc(Cl)cc3)c2-c2ccncn2)CC1", "note": "+ CC[C@H](NC(=O)[C@H](C)NC)C(=O)N1C[C@@H](O)C[C@H]1Cc1c(-c2[nH]c3cc(F)ccc3c2C[C@@H]2C[C@H](O)CN2C(=O)[C@H](CC)NC(=O)[C@H](C)NC)[nH]c2cc(F)ccc12 [Birinapant]", "Excess HSA synergy score": 244}, {"smiles": "CC(=O)NCCC(=O)N[C@@H](CCC(N)=O)C(=O)N[C@@H](CO)C(=O)N[C@@H](CCC(N)=O)C(=O)N[C@@H](CCC(N)=O)C(=O)N[C@H](C(=O)N[C@@H](Cc1ccccc1)C(=O)N[C@]1(C)CCCCCC/C=C\\CCC[C@@](C)(C(=O)N[C@@H](CCC(N)=O)C(=O)N[C@@H](CC(N)=O)C(N)=O)NC(=O)[C@H](CC(C)C)NC(=O)[C@H](CC(C)C)NC(=O)[C@@H](CCCNC(=N)N)NC(=O)[C@H](Cc2c[nH]c3ccccc23)NC(=O)[C@H](CC(C)C)NC(=O)[C@H](CC(N)=O)NC1=O)[C@H](C)O", "note": "+ CC[C@H](NC(=O)[C@H](C)NC)C(=O)N1C[C@@H](O)C[C@H]1Cc1c(-c2[nH]c3cc(F)ccc3c2C[C@@H]2C[C@H](O)CN2C(=O)[C@H](CC)NC(=O)[C@H](C)NC)[nH]c2cc(F)ccc12 [Birinapant]", "Excess HSA synergy score": 168}, {"smiles": "C[C@@H]1CN(Cc2ccc(F)cc2)[C@@H](C)CN1C(=O)c1cc2c(C(=O)C(=O)N(C)C)cn(C)c2cc1Cl", "note": "[Talmapimod] + CC[C@H](NC(=O)[C@H](C)NC)C(=O)N1C[C@@H](O)C[C@H]1Cc1c(-c2[nH]c3cc(F)ccc3c2C[C@@H]2C[C@H](O)CN2C(=O)[C@H](CC)NC(=O)[C@H](C)NC)[nH]c2cc(F)ccc12 [Birinapant]", "Excess HSA synergy score": 190}, {"smiles": "CC(C)(OCc1nn(Cc2ccccc2)c2ccccc12)C(=O)O", "note": "[Bindarit] + CC[C@H](NC(=O)[C@H](C)NC)C(=O)N1C[C@@H](O)C[C@H]1Cc1c(-c2[nH]c3cc(F)ccc3c2C[C@@H]2C[C@H](O)CN2C(=O)[C@H](CC)NC(=O)[C@H](C)NC)[nH]c2cc(F)ccc12 [Birinapant]", "Excess HSA synergy score": -236}, {"smiles": "CC(=O)C1=C(O)C=C2Oc3c(C(C)=O)c(O)c(C)c(O)c3C2(C)C1=O", "note": "(single isomer, unassigned; (+)) [(+)-Usniacin] + CC[C@H](NC(=O)[C@H](C)NC)C(=O)N1C[C@@H](O)C[C@H]1Cc1c(-c2[nH]c3cc(F)ccc3c2C[C@@H]2C[C@H](O)CN2C(=O)[C@H](CC)NC(=O)[C@H](C)NC)[nH]c2cc(F)ccc12 [Birinapant]", "Excess HSA synergy score": -123}, {"smiles": "COc1ccc(/C=C\\c2cc(OC)c(OC)c(OC)c2)cc1NC(=O)[C@@H](N)CO", "note": "[Ombrabulin] + CC[C@H](NC(=O)[C@H](C)NC)C(=O)N1C[C@@H](O)C[C@H]1Cc1c(-c2[nH]c3cc(F)ccc3c2C[C@@H]2C[C@H](O)CN2C(=O)[C@H](CC)NC(=O)[C@H](C)NC)[nH]c2cc(F)ccc12 [Birinapant]", "Excess HSA synergy score": -98.3}, {"smiles": "CC(C)c1cc(C(C)C)c(CC(=O)NS(=O)(=O)Oc2c(C(C)C)cccc2C(C)C)c(C(C)C)c1", "note": "[Avasimibe] + CC[C@H](NC(=O)[C@H](C)NC)C(=O)N1C[C@@H](O)C[C@H]1Cc1c(-c2[nH]c3cc(F)ccc3c2C[C@@H]2C[C@H](O)CN2C(=O)[C@H](CC)NC(=O)[C@H](C)NC)[nH]c2cc(F)ccc12 [Birinapant]", "Excess HSA synergy score": 95.2}, {"smiles": "CN1CCN(c2nc(C3=C(c4c[nH]c5ccccc45)C(=O)NC3=O)c3ccccc3n2)CC1", "note": "[Sotrastaurin] + CC[C@H](NC(=O)[C@H](C)NC)C(=O)N1C[C@@H](O)C[C@H]1Cc1c(-c2[nH]c3cc(F)ccc3c2C[C@@H]2C[C@H](O)CN2C(=O)[C@H](CC)NC(=O)[C@H](C)NC)[nH]c2cc(F)ccc12 [Birinapant]", "Excess HSA synergy score": 84.5}, {"smiles": "CCNC(=O)Nc1ccc(-c2nc3c(c(N4CCOC[C@@H]4C)n2)CCN(C2COC2)C3)cc1", "note": "+ CC[C@H](NC(=O)[C@H](C)NC)C(=O)N1C[C@@H](O)C[C@H]1Cc1c(-c2[nH]c3cc(F)ccc3c2C[C@@H]2C[C@H](O)CN2C(=O)[C@H](CC)NC(=O)[C@H](C)NC)[nH]c2cc(F)ccc12 [Birinapant]", "Excess HSA synergy score": -44.2}, {"smiles": "CO[C@H]1C(=O)[C@]2(C)[C@@H](OC)C[C@H]3OC[C@@]3(OC(C)=O)[C@H]2[C@H](OC(=O)c2ccccc2)[C@]2(O)C[C@H](OC(=O)[C@H](O)[C@@H](NC(=O)OC(C)(C)C)c3ccccc3)C(C)=C1C2(C)C", "note": "[Cabazitaxel] + CC[C@H](NC(=O)[C@H](C)NC)C(=O)N1C[C@@H](O)C[C@H]1Cc1c(-c2[nH]c3cc(F)ccc3c2C[C@@H]2C[C@H](O)CN2C(=O)[C@H](CC)NC(=O)[C@H](C)NC)[nH]c2cc(F)ccc12 [Birinapant]", "Excess HSA synergy score": -61.8}]}]}
